# Bioassay records (PubChem)
# Pf apPOL block: Pf-apPOL DNA polymerase inhibition | inhibition, % at 10 µM | 210,000 tested, 0.25% active | AID 1794808 | Recombinant Pf-apPOL, molecular beacon fluorescence, 1.5 h
# mHTT CaM bind: disrupts binding of mutant huntingtin to calmodulin; P42858; AlphaScreen His-mHTT/GST-CaM binding, luminescence; inhibition, % at 15 µM; 190,000 tested, 3.6% active; AID 1671202;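 note: 0% = both proteins with DMSO and 100% = one protein alone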
# An asterisk follows results filed as active; i = inactive; x = no result given; + = active, no number. An excerpt weighted towards active compounds, which were near 3.5% of everything screened. Cut-off read from the data, not from the text of the source: active = inhibition above about 50%; inactive = the rest.
SMILES,Pf apPOL block,mHTT CaM bind
COc1nn(C)cc1C(=O)Nc1nc2ccc3nc(SC)sc3c2s1,-3.9,0.9
COc1ccc(NC(=O)CCCOc2ccc(Cl)cc2)c(OC)c1,-5.0,-0.2
CN1C(=O)c2cccnc2Sc2cc(NC(=O)c3cccc(Cl)c3)ccc21,-3.8,8.8
CC1=C(C)SC(=C2Sc3nc(O)[nH]c(=O)c3S2)S1,x,1.5
O=C(NCc1ccccc1)N1CC2CCCN2c2ccccc21 (configuration not stated),0.2,83.3*
COCCc1noc(COC2CCN(C(=O)c3cnccn3)CC2)n1,-6.3,-9.3
Cc1sc2ccn(CC(C)C)c(=O)c2c1C(=O)N1CCCN(C)CC1,-0.2,21.2
Cc1cc2c3c(C)n(C)c(C)c3c(C)nn2c1,4.8,79.1*
Cc1ccc(NCC(O)Cn2c(C)c(C)c3ccccc32)cc1 (configuration not stated),0.4,45.0
S=c1[nH]nc(-c2ccccn2)n1/N=C/C=C/c1ccco1,x,+
N#CC1=C(N)Oc2n[nH]c(-c3ccc(Cl)c(Cl)c3)c2C1c1cccc(O)c1 (configuration not stated),-0.2,100.0*
CCCNS(=O)(=O)c1ccc2c(c1)CC(C)N2C(=O)CC (configuration not stated),4.9,-5.0
CCn1ccc(C(=O)N2CCC(n3cnnc3-c3ccccc3)C2)n1 (configuration not stated),5.0,-2.0
COc1cc([N+](=O)[O-])ccc1NC(=O)c1ccc(I)cc1,-0.5,-4.4
CN1C(=O)C(O)(CC(=O)c2ccc(F)cc2)c2ccccc21 (configuration not stated),-2.9,-3.3
C[C@H](c1ccccc1)N1C[C@H](COCc2ccccc2)Oc2cc(N3CCC[C@@H]3CO)ccc2S1(=O)=O,-9.6,29.7
CN(C)c1ccc(C2CC(c3ccccc3)=NN2C(=O)c2ccc(F)cc2)cc1 (configuration not stated),1.4,13.0
CC(=O)NC(c1cccs1)c1cc([N+](=O)[O-])c2cccnc2c1O (configuration not stated),-0.3,100.0*
COc1ccc(-n2nc3cc(C)c(NC(=O)c4ccc(C)c([N+](=O)[O-])c4)cc3n2)cc1,-10.3,-2.0
CCCOc1ccc(OCCSc2nc(N)cc(=O)[nH]2)cc1,2.9,0.3
O=C1CCCC(=O)N1c1ccc(N2CCC(O)(c3cccc(C(F)(F)F)c3)CC2)c([N+](=O)[O-])c1,-21.0,93.0*
O=[N+]([O-])c1cc([N+](=O)[O-])c2cccnc2c1N1CCOCC1,5.0,20.0
Cc1ccc(C)c(-c2csc(Nc3ncccn3)n2)c1,-7.1,2.0
CCOc1cc(C(=O)Nc2ccc(N3CCCC3)cc2)cc(OCC)c1OCC,-8.3,79.0*
CC(C)C(=O)Nc1cccc(N2CCCN(Cc3ccccc3Cl)C2=O)c1,0.5,7.4
SMILES,Pf apPOL block,mHTT CaM bind
Cc1ccnc(SCC(=O)N2CCc3ccccc3C2)n1,-43.0,-5.0
O=C1OC(C(=O)Nc2ccc(F)cc2)Cc2ccc(Cl)cc21 (configuration not stated),-12.8,-8.7
Cc1ccc(S(=O)(=O)N(CC(N)=O)Cc2ccc(Cl)c(Cl)c2)cc1,-0.5,25.1
Cc1noc(C)c1C(=O)ON=C(c1cccs1)C(C)(C)C,1.8,x
Cn1nc(COc2cccc(F)c2)c2c1CCN(S(=O)(=O)c1ccc(Cl)s1)C2,-1.9,28.3
O=C(Cn1c(=O)[nH]c2ccsc2c1=O)N1CCN(c2ccccn2)CC1,-4.9,4.0
Cc1ccnc(NS(=O)(=O)c2ccc(NC(=O)Cc3cccc4ccccc34)cc2)n1,-10.2,3.7
Clc1ccc(OCc2nc(-c3cccc(-c4ccn[nH]4)c3)no2)cc1,4.0,2.7
COCCc1noc(COC2CCN(C(=O)c3cccnc3)CC2)n1,-4.4,0.4
Cc1ccc(CN=Cc2[nH]c3ccc(Br)c(Cl)c3c2O)cc1,-0.9,21.0
O=C(CC(c1ccccc1)c1ccccc1O)N1CCOCC1 (configuration not stated),0.3,3.3
COc1cccc2c1OC1(CCCCC1)N1N=C(c3ccc(C)o3)CC21 (configuration not stated),-17.2,80.0*
Cc1ccc(N2CC(C(=O)N(C)Cc3ccccc3)CC2=O)cc1Cl (configuration not stated),-0.7,60.7*
O=C(Nc1cccc(-c2ccc3nnc(-c4cccnc4)n3n2)c1)c1ccc(F)cc1F,-2.9,79.5*
CC1=C(C(=O)Nc2cccnc2)C(c2cccs2)n2nc(SCc3ccccc3F)nc2N1 (configuration not stated),0.1,3.0
O=C(O)CC1c2ccccc2Oc2ccccc21,-1.2,-5.6
COc1ccc(OC)c(N2CCN(Cc3cccc(C)c3)C(C)C2=O)c1 (configuration not stated),0.6,62.3*
CS(=O)(=O)N1CCCC2(CC(c3ccc(Cl)cc3)=CO2)C1 (configuration not stated),-4.4,17.2
COc1ccc(C(=O)N2CCN(c3ccccc3C)C(=O)C2C)cc1 (configuration not stated),-0.6,2.6
Cc1ccc(NC(=O)C2CC(=O)N(CCc3c[nH]c4ccc(Cl)cc34)C2)cc1C (configuration not stated),-2.1,100.0*
O=C(c1ccncc1)N1CCN(Cc2cccnc2)CC1,0.9,1.8
COc1ccc(NC(=O)/C(C#N)=C/c2cc(C)n(-c3ccc(F)cc3)c2C)cc1,0.0,1.0
O=C(NCc1ccccc1)NCC(O)c1ccc(C(F)(F)F)cc1 (configuration not stated),-32.8,-10.1
